Shown are actives, neighbours in structure and some others; about 19% of the full set was active somewhere.
IL-1B inflam inh – inhibitors of inflammasome signaling (IL-1 beta secretion). activity change, % at 57.5 µM. actives 4.7% (n = 360,000). THP-1 LPS/ATP IL-1B secretion, AlphaLISA, 16 h; active compounds read low; in the data active = activity change below about -50%; inconclusive = mostly about -30% to -49%
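Secreted IL-1B measured by AlphaLISA bead assay after 16 h compound exposure of THP-1 cells; compounds (final up to 57.5 uM) added 1 h before LPS (250 ng/mL) and ATP (1.25 mM) stimulation; lower signal means less secretion.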
HT1080NT lethal – kills 2HG-producing HT-1080-NT fibrosarcoma cells; actives 1.6% (n = 360,000); Potency, µM (highest dose often 46.1 µM), usual class: cytotoxic; HT-1080-NT fibrosarcoma viability, CellTiter-Glo ATP luminescence, 48 h; AID 686970;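 also: NT is the 2HG producing partner of a matched IDH1 knockdown line; nearly all actives have a fitted effect of over 55% in size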
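Viability of the 2HG-overproducing fibrosarcoma line after 48 hours of compound exposure at 37 degrees C was determined by luminescence with CellTiter-Glo, and concentration-effect curves were then fitted and categorized.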
TDP1 cell CPT – growth inhibition of DT40 Tdp1-/-;hTDP1 cells with camptothecin (screen for TDP1 inhibitors). Potency, µM (top dose mostly 46.2 µM), hits mostly inhibitors. actives 12% (n = 420,000). chicken DT40 Tdp1-/-;hTDP1 cells + 20 nM CPT, ATP luminescence, 48 h; also: nearly all actives have a fitted effect of over 55% in size
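Chicken DT40 Tdp1-/- cells complemented with human TDP1, 400 cells/well, exposed to compounds plus 20 nM camptothecin for at least 48 h at 37 C; viability read as ATP content by CellTiter-Glo luminescence.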
TDP1 cell noCPT – qHTS for Inhibitors of human tyrosyl-DNA phosphodiesterase 1 (TDP1): qHTS in cells in absence of CPT. Potency, µM (highest dose often 46.2 µM), most hits filed as inhibitors. AID 686978, 2013. DT40 Tdp1-/- hTDP1 cells, no CPT, ATP luminescence, 48 h. actives 15% (n = 420,000); also: nearly all actives have a fitted effect of over 55% in size
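DT40 Tdp1-/-;hTDP1 cells, no CPT (DMSO vehicle only), 400 cells/well; compounds pin-transferred; ≥48 hr, 37 °C; CellTiter-Glo 30 min RT dark, luminescence read.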
HT1080 IDH1KD tx – kills HT-1080 cells with IDH1 knockdown; HT-1080 IDH1 knockdown viability, ATP luminescence, 48 h; actives 2% (n = 360,000); AID 686971; Potency, µM (top dose mostly 46.1 µM), usual class: cytotoxic
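% activity derives from luminescence (CellTiter-Glo), normalised to DMSO and no-cell wells. HT-1080-IDH1KD cells, 750/well, had 48 h compound exposure at 37 °C.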
Large screens that a line does not name were inactive. Unless noted, calls follow the shape of the dose curve; as a rule, active = well fitted curve in the direction sought with a large enough effect; inconclusive = small, poorly fitted or top-dose-only effect, or another doubt; inactive = no such curve, though single readings can be large; an effect the other way counts as inactive or inconclusive.

O=C(CCc1ccccn1)NC1CCCc2c1cnn2-c1ccc(F)cc1F (stereo unspecified)	TDP1 cell noCPT inconclusive
COc1ccc(N2CCN(C(=O)CN3CCN(c4nc(-c5ccc(F)cc5)cs4)CC3)CC2)cc1	IL-1B inflam inh -52.2, TDP1 cell CPT 5.8µM, TDP1 cell noCPT 7.31µM
COc1ccc(S(=O)(=O)N2CCOCC2)cc1NC(=O)c1ccc2c(c1)OCO2	none
Cc1onc(-c2ccccc2Cl)c1C(=O)NCc1nnnn1-c1ccc(F)c(F)c1	none
CSc1oc(-c2cccs2)nc1S(=O)(=O)c1ccccc1	none
N#CC1=C(N)Oc2n[nH]c(-c3cccs3)c2C1C1CCCCC1 (stereo unspecified)	IL-1B inflam inh -98, HT1080NT lethal inconclusive, TDP1 cell CPT inconclusive, TDP1 cell noCPT inconclusive
CC(=O)C1=CCC(c2ccccc2)N(S(=O)(=O)c2ccc(Cl)cc2)C1 (stereo unspecified)	IL-1B inflam inh inconclusive, HT1080NT lethal inconclusive, TDP1 cell CPT inconclusive, TDP1 cell noCPT 15µM, HT1080 IDH1KD tx inconclusive
CCN(CC)c1nc2ccccc2c(N)c1-c1ccccc1	HT1080NT lethal inconclusive, TDP1 cell CPT 13µM, TDP1 cell noCPT 21µM, HT1080 IDH1KD tx inconclusive
O=C(CN1c2cccc3cccc(c23)S1(=O)=O)Nc1ccc(F)c(F)c1F	TDP1 cell CPT inconclusive, TDP1 cell noCPT inconclusive
COc1cc(/C=C2/SC(=O)NC2=O)ccc1OCc1ccccc1	HT1080NT lethal 23µM, TDP1 cell noCPT inconclusive, HT1080 IDH1KD tx inconclusive
Cc1csc2ncc(C(=O)N3c4ccccc4CC3C)c(=O)n12 (stereo unspecified)	none
FC(F)(F)c1cc(-c2cccs2)nc2cc(-c3cccs3)nn12	none
O=C(O)CCc1ccc(-c2ccc(Cl)cc2)o1	none
COC(=O)[C@@]12C[C@@H](CC(=O)NCCC(C)C)C(=O)N(Cc3cccc4ccccc34)C1=CCC(C)(C)C2	HT1080NT lethal inconclusive, TDP1 cell CPT inconclusive, TDP1 cell noCPT 21µM, HT1080 IDH1KD tx inconclusive
CCc1ccc(CN(C)C(=O)c2cc(COc3c(F)cccc3F)on2)cc1	IL-1B inflam inh -58.2, TDP1 cell CPT 23.1µM, TDP1 cell noCPT 16.4µM
CC(C)CCNC(=O)C(C)N(Cc1ccc(F)cc1)C(=O)c1ccc(CN2CCOCC2)o1 (stereo unspecified)	none
CCN(CC)C(=O)C1=C(C)N(Cc2ccc(OC)cc2)C(=O)C(CC(=O)NC2CCCC2)C1 (stereo unspecified)	none
CC(NC(=O)CCn1c(=O)c2cccn2c2ccc(F)cc21)c1ccccc1 (stereo unspecified)	none (no result: IL-1B inflam inh, HT1080NT lethal, HT1080 IDH1KD tx)
Cc1ccc([N+](=O)[O-])cc1NC(=O)/C=C/C(=O)O	none
COc1ccc(-c2ccc(OC)c([C@H]3[C@@H]4C=CCC[C@@]4(C)C(=O)N3Cc3ccccc3)c2)cc1OC	TDP1 cell CPT inconclusive, TDP1 cell noCPT inconclusive, HT1080 IDH1KD tx inconclusive
COc1ccc(NC(=O)NC2(C(=O)N3CCN(C)CC3)CCCCC2)cc1	none
COc1cc(-c2nn3c(-c4cccnc4)nnc3s2)cc(OC)c1OC	TDP1 cell CPT inconclusive, TDP1 cell noCPT inconclusive
CC1(C(=O)Nc2ccccc2)Cc2c(-c3ccc4c(c3)OCO4)ccnc2O1 (stereo unspecified)	HT1080NT lethal inconclusive, TDP1 cell CPT inconclusive, HT1080 IDH1KD tx inconclusive
CCCOc1ccc(C(=O)NNC(=S)NC(=O)c2cc(-c3ccc(Cl)cc3)nc3ccccc23)cc1	HT1080NT lethal inconclusive, TDP1 cell CPT 23.1µM, TDP1 cell noCPT 11.6µM, HT1080 IDH1KD tx inconclusive
Nc1ccc(CSc2ccc(Cl)cc2)cc1	none
Cn1c(=O)[nH]c(=O)c2cc(C(=O)c3cc(F)ccc3O)cnc21	TDP1 cell noCPT inconclusive
O=C(CCNC(=O)c1ccco1)Nc1cccc(C(F)(F)F)c1	none
Cc1cc(C)c(C(=O)COc2cccnc2[N+](=O)[O-])cc1C	HT1080NT lethal inconclusive, TDP1 cell CPT 4.1µM, TDP1 cell noCPT 5.8µM, HT1080 IDH1KD tx inconclusive
Cc1ccc(OCc2nc(-c3ccccn3)n[nH]2)cc1	TDP1 cell CPT 3.3µM, TDP1 cell noCPT 4.6µM
COCCNC(=O)c1ccc2c3n(nc2c1)-c1ccc(C)cc1CO3	IL-1B inflam inh inconclusive, TDP1 cell CPT inconclusive, TDP1 cell noCPT inconclusive
CCN(CC)c1ccc(C(=C2C=CC(=[N+](CC)CC)C=C2)c2ccc(S(=O)(=O)O)cc2S(=O)(=O)[O-])cc1	IL-1B inflam inh -94, HT1080NT lethal 23µM, TDP1 cell CPT 23µM, TDP1 cell noCPT inconclusive, HT1080 IDH1KD tx inconclusive
CCCCn1c(-c2ccc(S(=O)(=O)N3CCOCC3)cc2)csc1=Nc1ccccc1	TDP1 cell CPT 13µM, TDP1 cell noCPT 15µM (no result: IL-1B inflam inh, HT1080NT lethal, HT1080 IDH1KD tx)
COc1ccc(OCC(=O)N2CCCC(CO)(CCOc3ccccc3)C2)cc1 (stereo unspecified)	none

Screening data: PubChem, National Center for Advancing Translational Sciences (NCATS)
